Hits are enriched below; roughly 15% of the tested compounds scored in any of these assays.
SARS PLP yeast: inhibitors of SARS-CoV papain-like protease in yeast; S. cerevisiae expressing SARS-CoV PLpro, growth rescue; Potency, µM (top dose mostly 32.9 µM), without a hit: top-dose activity, positive = growth rescue, most hits filed as activators; 330,000 compounds, 0.19% hits; calls by dose curve; also: potency is read from the fitted curve at half-maximal effect; 0% is about no effect; nearly all actives have a fitted effect of over 55% in size
Pf growth 96h: inhibits malaria parasite growth, 96 h | P. falciparum luciferase reporter growth, 96 h | Potency, µM (titrated, usually from 28.7 µM), inactives show top-dose activity change, negative = inhibition, actives largely listed as inhibitors | 320,000 compounds, 6.9% hits | AID 504834; also: potency is read from the fitted curve at half-maximal effect; % is scaled to controls: 0 for no effect and ±100 for the full control effect
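Delayed-death screen, second-generation endpoint: infected erythrocytes, 2% hematocrit, 0.05% parasitemia final; 96 hours at 37 C, 5% CO2; luciferase detection reagent; luminescence decrease equals reduced growth.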
HCV inh: HCV inhibition; Huh7.5.1 HCVcc-Cre infection, luciferase reporter, 44 h; Potency, µM (series often up to 41.8 µM), for the others: top-dose activity change, negative = inhibition, usual class: inhibitors; 340,000 compounds, 3.4% hits; AID 651820; also: potency is read from the fitted curve at half-maximal effect; % is scaled to controls: 0 for no effect and ±100 for the full control effect
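Antiviral activity was scored by luciferase reporter output from cells infected with HCVcc-Cre (~0.5 moi) in presence of compound, 44 h infection period, cells seeded 1,000/well 4 h prior.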
Sm TGR block: S. mansoni TGR enzyme inhibition; Potency, µM (top dose mostly 114 µM), inactives show at the top dose activity change, negative = inhibition, most hits filed as inhibitors; Q962Y6; 360,000 compounds, 3% hits; AID 485364; purified TGR, DTNB reduction, TNB absorbance 405 nm; also: potency is read from the fitted curve at half-maximal effect; % is scaled to controls: 0 for no effect and ±100 for the full control effect; nearly all actives have a fitted effect of over 60% in size
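Kinetic colorimetric format: TGR-catalysed, NADPH-driven DTNB reduction monitored via TNB absorbance. Enzyme dispensed at 20 nM; compound exposure 15 min at room temperature before reaction start.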
HCMV antiviral: inhibitors of human cytomegalovirus. HFF cells, HCMV-luciferase reporter, 72 h; hits give low values. activity change, negative = inhibition, % at 57.5 µM. 410,000 compounds, 4.5% hits; in the data active = activity change below about -60%; inconclusive = no clear call, values can overlap the other calls; inactive = above about -39%; also: % is scaled to controls: 0 for no effect and ±100 for the full control effect
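Two compound doses tested in HFFs infected with HCMV-luciferase, MOI 1 PFU/cell, 72 h at 37C. Lysate luminescence read with OneGlo; data normalized against buffer-only and 10uM Salinomycin inhibitor controls.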
Pf growth 48h: P. falciparum growth inhibition at 48 hours (one generation); Potency, µM (series often up to 28.7 µM), without a hit: at the highest dose activity change, negative = inhibition, usual class: inhibitors; AID 504832; P. falciparum luciferase growth in erythrocytes, 48 h; 310,000 compounds, 5.9% hits; also: potency is read from the fitted curve at half-maximal effect; % is scaled to controls: 0 for no effect and ±100 for the full control effect
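Luciferase-expressing parasites in RBCs, 2% Hct / 0.1% parasitemia final; RPMI 1640 + 0.5% Albumax; 37 C, 5% CO2, one generation; luminescence read-out, lower signal = inhibition.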
An asterisk follows results filed as active. Unless noted, calls follow the shape of the dose curve; as a rule, active = well fitted curve in the direction sought with a large enough effect; inconclusive = small, poorly fitted or top-dose-only effect, or another doubt; inactive = no such curve, though single readings can be large; an effect the other way counts as inactive or inconclusive.

CN(Cc1cnccn1)C(=O)CC1C(=O)NCCN1Cc1cccc(Oc2ccccc2)c1 (stereo not given) was read as SARS PLP yeast -1.1%, Pf growth 96h -3.0%, HCV inh 3.3%, Sm TGR block inconclusive, HCMV antiviral -1.1 and Pf growth 48h -21.6%.
For COc1ccc(NC(=S)N2CCCC(c3nc4ccc(C)cc4[nH]3)C2)c(OC)c1 (stereo not given) the results were SARS PLP yeast 1.7%, Pf growth 96h -29.8%, HCV inh inconclusive, Sm TGR block 7.0%, HCMV antiviral -87.1* and Pf growth 48h -4.7%.
For c1ccc2c(Nc3ccc4c(c3)OCCO4)c3c(nc2c1)CCC3 the results were SARS PLP yeast 0.6%, Pf growth 96h 11.0%, HCV inh inconclusive, HCMV antiviral -78.8* and Pf growth 48h inconclusive.
For Cc1ccc(-n2cnc3c(sc4nc(N5CCOCC5)c5c(c43)CCCC5)c2=O)cc1 the results were SARS PLP yeast 0.4%, Pf growth 96h -8.1%, HCV inh inconclusive, Sm TGR block 1.5%, HCMV antiviral -35.1 and Pf growth 48h inconclusive.
For CCN1CCc2c(C#N)c(NCc3ccccc3)nc(N(CC)CC)c2C1 the results were SARS PLP yeast -2.7%, Pf growth 96h 0.928µM*, HCV inh inconclusive, Sm TGR block -11.0%, HCMV antiviral -14.4 and Pf growth 48h 2.62µM*.
For COC(=O)[C@@]1(Cc2ccc(F)cc2)[C@H]2c3cc(C(=O)N(C)C)n(CCF)c3C[C@H]2CN1C(=O)c1ccccc1 the results were HCMV antiviral -34.6.
`CC(C)C(=O)N1CCN(c2ccc(NC(=O)c3cccs3)cc2Cl)CC1` gave SARS PLP yeast -0.3%, Pf growth 96h -1.3%, HCV inh 10µM*, Sm TGR block 11.2%, HCMV antiviral -85.5* and Pf growth 48h inconclusive.
Screening CCCCn1c(SCC(=O)NCc2ccccc2)nc2ccc(N3CCOCC3)cc2c1=O returned SARS PLP yeast 2.4%, Pf growth 96h 29.2%, HCV inh -5.9%, Sm TGR block -9.5%, HCMV antiviral -13.3 and Pf growth 48h 11.7µM*.
COc1cccc(CNC(=O)CSc2nc(=O)n(Cc3ccncc3)c3c2CCC3)c1 was read as Pf growth 96h inconclusive, HCV inh -19.5%, Sm TGR block -2.2%, HCMV antiviral inconclusive and Pf growth 48h 10.4µM*.
For O=C(NC(NNc1ccc([N+](=O)[O-])cc1)(C(F)(F)F)C(F)(F)F)c1ccccc1Cl the results were SARS PLP yeast -41.5%, Pf growth 96h inconclusive, HCV inh inconclusive, Sm TGR block inconclusive, HCMV antiviral 5.7 and Pf growth 48h -6.5%.
For CCOC(=O)c1ccc2ncc(C(=O)OCC)c(NCCCN3CCOCC3)c2c1 the results were SARS PLP yeast 1.2%, Pf growth 96h inconclusive, HCV inh 7.2%, Sm TGR block inconclusive, HCMV antiviral 19.5 and Pf growth 48h inconclusive.
CCOc1ccc(CCNC(=O)c2ccc(N3CCCC3=O)cc2)cc1OCC was read as Pf growth 96h inconclusive, HCV inh inconclusive, Sm TGR block -3.2%, HCMV antiviral -2.9 and Pf growth 48h -13.5%.
Screening O=C1c2ccccc2C(=O)N1SC1CCCCC1 returned SARS PLP yeast -32.4%, Pf growth 96h 101.5%, HCV inh 10.5%, Sm TGR block 44.7µM*, HCMV antiviral 4.6 and Pf growth 48h 54.9%.
`COc1ccc(C(=O)CN2C(=O)c3ccccc3S2(=O)=O)cc1` gave SARS PLP yeast -0.8%, Pf growth 96h 75.6%, HCV inh 1.5%, Sm TGR block 2.9%, HCMV antiviral -92.2* and Pf growth 48h 7.38µM*.
Cc1cccc(C)c1NC(=O)C[n+]1cc(-c2ccccc2)n2c1CCC2 was read as SARS PLP yeast -0.5%, Pf growth 96h 11.7µM*, HCV inh 19.6%, Sm TGR block 4.8%, HCMV antiviral 12.5 and Pf growth 48h inconclusive.
Screening Cc1ccc(S(=O)(=O)NCc2ccc(C(=O)N3CCN(c4ccccn4)CC3)cc2)cc1 returned SARS PLP yeast -5.0%, Pf growth 96h inconclusive, HCV inh inconclusive, Sm TGR block -29.1%, HCMV antiviral -25.7 and Pf growth 48h inconclusive.
`COc1cccc(C(=O)c2ccncc2C(=O)O)c1OC` gave HCMV antiviral -27.5.
`O=C(NCCN1CCN(c2ccccc2)CC1)Nc1cccc(Br)c1` gave SARS PLP yeast -0.2%, Pf growth 96h inconclusive, HCV inh 14.1µM*, Sm TGR block 6.7%, HCMV antiviral 5.4 and Pf growth 48h inconclusive.
CCC(=O)N1CCc2cc(S(=O)(=O)NC(C(=O)NCCc3cccc(C)c3)C(C)C)ccc21 (stereo not given) was read as Sm TGR block -0.5% and HCMV antiviral 18.0.
`Cc1cc(C)c2nc(SCC(=O)Nc3ccccc3N3CCOCC3)c(C#N)cc2c1` gave HCV inh inconclusive and HCMV antiviral -17.4.
Nc1ccc(S(=O)(=O)NC2(C(F)(F)F)NC(=O)N(Cc3ccccc3)C2=O)cc1 (stereo not given) was read as SARS PLP yeast -0.3%, Pf growth 96h 21.3%, HCV inh -0.2%, Sm TGR block 5.7%, HCMV antiviral -15.8 and Pf growth 48h 3.3%.
Screening COC1OC2COC(c3ccccc3)OC2C2OC(c3ccccc3)OC12 (stereo not given) returned HCMV antiviral -24.5.
CC1CCCN(C(=O)c2ccc([N+](=O)[O-])o2)C1 (stereo not given) was read as SARS PLP yeast -10.1%, Pf growth 96h inconclusive, HCV inh -8.7%, Sm TGR block -8.2%, HCMV antiviral -33.2 and Pf growth 48h 13.1µM*.
`COCCCNC(=O)CS(=O)Cc1nc(-c2cccc(OC)c2)oc1C` (stereo not given) gave SARS PLP yeast 2.9%, Pf growth 96h inactive, HCV inh 3.6%, Sm TGR block 39.8µM*, HCMV antiviral 18.3 and Pf growth 48h inconclusive.
O=C(CCn1c(=O)sc2ccccc21)Nc1cccnc1 was read as SARS PLP yeast 22.0%, Pf growth 96h inconclusive, HCV inh 1.2%, Sm TGR block 50.1µM*, HCMV antiviral 16.2 and Pf growth 48h 23.9%.
For CCC(=O)C1=C(c2ccccc2)N(C(=O)CC)n2c(nnc2C2CCCCC2)S1 the results were Sm TGR block 7.7% and HCMV antiviral 22.5.
